Active and inactive are the calls of the source.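 How the source made its calls, unless noted: active means compounds that lower survival of HCT116 colon cancer cells in the luminescence readout, no numeric limit stated; inactive means the rest.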

A short description of assay [1]: Wnt pathway potentiators raising nuclear beta-catenin – imaging, WNT3A-conditioned medium, mouse C2C12, NPC library, primary screen (AID 1117326; in the data active means nuclear beta-catenin stimulation mostly above about 4.2%, no sharp cut-off; inactive means mostly below about 10%; further: reference of the scale not given here). The following applies: stronger effect = higher value.
Assay [2] is described as follows: stimulators of insulin release from INS-1E, primary screen, cell-based, 5 mM glucose, NPC library (AID 1117329;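 active means compound raises insulin release from rat beta cells at 5 mM glucose, no numeric limit stated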; further: reference of the scale not given here). The following applies: rat INS-1E insulin secretion, at 10 µM, stronger effect = higher value.
The nature of assay [3]: growth inhibition of GSK3B-pretreated HCT116 cells – cell-based, CellTiter-Glo, 0.2 to 20 µM (AID 1117336;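 active means compounds lowering colon cancer cell viability after pretreatment blocking the GSK3B kinase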). The following applies: HCT116 viability after GSK3B inhibitor, at 20 µM, stronger effect = higher value. (Cellular ATP, detected with luciferase, serves as a proxy for viable cell number.)
Assay [4] in a line: inhibition of endothelial tube formation, primary screen, imaging, VEGF stimulated, CD31 staining, tube area, NPC library (AID 1117340;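 active means compound that reduces growth-factor-driven endothelial tube area in a mixed cell culture, no cutoff stated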). The conditions noted are these: VEGF-stimulated ADSC/ECFC co-culture, at 10 µM, stronger effect = higher value.
Assay [5] is described as follows: GLP1 release stimulators, primary, NCI-H716, NPC library (AID 1117341;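 active means compound raises GLP1 secretion from the human gut endocrine cells, with no numeric limit stated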; further: reference of the scale not given here). The conditions noted are these: NCI-H716 cells, at 10 µM, stronger effect = higher value.
Assay [6] in a line: HCT116 colon cancer cell growth inhibition, primary screen, CellTiter-Glo luminescence, NPC library (AID 1117342). The following applies: at 20 µM (top of the series).
A short description of assay [7]: reduced SW480 viability measured with CellTiter-Glo, NPC library, primary (AID 1117343;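 active means compounds that lower viability of the colon cancer cells in the luminescence readout, with no numeric limit stated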). The conditions noted are these: CellTiter-Glo luminescence; at 20 µM (top of the series).
Assay [8] is described as follows: NPC library primary testing for decreased DLD-1 cell viability via CellTiter-Glo (AID 1117346;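 active means compounds that lower survival of DLD-1 colon cancer cells in the luminescence readout, no cutoff given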). The following applies: DLD-1 viability, CellTiter-Glo luminescence; at 20 µM (top of the series).

As for `O=[N+]([O-])c1ccc(/C=N\O)o1`, the nuclear beta-catenin stimulation in assay [1] (at 10 µM) was 2% (inactive); in assay [1] (stimulation, at 2 µM) it was 0.4%. Also, in assay [2], the insulin secretion stimulation is -3.1% (inactive). In assay [3], the viability decrease was 35.1% (inactive). Further, in assay [4], the tube area decrease was -16.1% (inactive). The GLP1 secretion stimulation in assay [5] was 4% (inactive). For the same compound, in assay [6], the inhibition of viability is 8.8% (inactive). Moreover, the results for the viability decrease (inhibition) in assay [7] and in assay [8] were 53.4% (active) and 4.47% (inactive), respectively.

As to `c1ccc(-c2nc[nH]c2-c2ccccc2)cc1`, the nuclear beta-catenin stimulation was 0.2% (inactive) in assay [1] (at 10 µM) and 2.7% in assay [1] (stimulation, at 2 µM). In assay [2], the insulin secretion stimulation is -1.3% (inactive). Further, in assay [3], the viability decrease is -7.1% (inactive). Further, in assay [4], the tube area decrease was 12.1% (inactive). Further, the GLP1 secretion stimulation in assay [5] was 3.1% (inactive). In addition, the inhibition of viability in assay [6] was -17.5% (inactive). The viability decrease (inhibition) was 55% (active) in assay [7] and -0.05% (inactive) in assay [8].

Turning to `NCCC(=O)[N-][C@@H](Cc1cnc[nH]1)C(=O)O.[Zn]`, the nuclear beta-catenin stimulation in assay [1] (at 10 µM) was -0.4% (inactive); in assay [1] (stimulation, at 2 µM) it was -0.2%. Further, the insulin secretion stimulation in assay [2] was -0.8% (inactive). Besides, the viability decrease in assay [3] was -1.2% (inactive). Moreover, in assay [4], the tube area decrease was 9.1% (inactive). In addition, the GLP1 secretion stimulation in assay [5] is 1.7% (inactive). Moreover, the inhibition of viability in assay [6] was -12.4% (inactive). The viability decrease (inhibition) in assay [7] is -14.8% (inactive); in assay [8], 5.9% (inactive).

Consider `CC(=O)OC[C@H]1O[C@@](COC(C)=O)(O[C@H]2O[C@H](COC(C)=O)[C@@H](OC(C)=O)[C@H](OC(C)=O)[C@H]2OC(C)=O)[C@@H](OC(C)=O)[C@@H]1OC(C)=O`, for which the nuclear beta-catenin stimulation in assay [1] (at 10 µM) was 0.3% (inactive); in assay [1] (stimulation, at 2 µM), -0.8%. In assay [2], the insulin secretion stimulation is -0.2% (inactive). In addition, in assay [3], the viability decrease is -1% (inactive). For the same compound, the tube area decrease in assay [4] was 0.8% (inactive). Also, the GLP1 secretion stimulation in assay [5] is -0.5% (inactive). For the same compound, the inhibition of viability in assay [6] was 3.93% (inactive). Moreover, the viability decrease (inhibition) in assay [7] is 16.6% (inactive); in assay [8], -8% (inactive).

With `N#CSCC(=O)O`, the nuclear beta-catenin stimulation was 0.3% (inactive) in assay [1] (at 10 µM) and 1% in assay [1] (stimulation, at 2 µM). In addition, the insulin secretion stimulation in assay [2] was 0.5% (inactive). Also, the viability decrease in assay [3] was -47.6% (inactive). In addition, the tube area decrease in assay [4] is 2.4% (inactive). The GLP1 secretion stimulation in assay [5] was -0.1% (inactive). Also, the inhibition of viability in assay [6] was -4.8% (inactive). Moreover, the viability decrease (inhibition) in assay [7] was -6.2% (inactive); in assay [8], -5.4% (inactive).

For the compound `C/C(=N/NC(=O)c1ccncc1)C(=O)O`, the nuclear beta-catenin stimulation is -0.8% (inactive) in assay [1] (at 10 µM) and -0.3% in assay [1] (stimulation, at 2 µM). Also, the insulin secretion stimulation in assay [2] is -0.8% (inactive). Further, the viability decrease in assay [3] was -23.6% (inactive). In assay [4], the tube area decrease is -6.8% (inactive). Besides, the GLP1 secretion stimulation in assay [5] is -2.8% (inactive). Besides, in assay [6], the inhibition of viability was -1.23% (inactive). Further, the viability decrease (inhibition) is 17.4% (inactive) in assay [7] and 4.2% (inactive) in assay [8].

As to `CC(=O)Oc1ccc(C2(c3ccc(OC(C)=O)cc3)C(=O)Nc3ccccc32)cc1`, the nuclear beta-catenin stimulation in assay [1] (at 10 µM) is 1.7% (inactive); in assay [1] (stimulation, at 2 µM), 0.9%. In addition, the insulin secretion stimulation in assay [2] was -2.1% (inactive). Also, the viability decrease in assay [3] was 32.6% (inactive). Further, the tube area decrease in assay [4] is 51.8% (active). Further, in assay [5], the GLP1 secretion stimulation is 4% (inactive). Also, the inhibition of viability in assay [6] is 39% (inactive). Besides, the viability decrease (inhibition) in assay [7] was 15.8% (inactive); in assay [8], 49.1% (inactive).

On to `O=C(O)c1c(O)c(-c2ccccc2)nc2ccccc12`, for which the nuclear beta-catenin stimulation in assay [1] (at 10 µM) is 0.5% (inactive); in assay [1] (stimulation, at 2 µM), -0.8%. Moreover, the insulin secretion stimulation in assay [2] is 3% (inactive). The viability decrease in assay [3] was 66.1% (active). Besides, the tube area decrease in assay [4] was 2.6% (inactive). For the same compound, the GLP1 secretion stimulation in assay [5] is -0.1% (inactive). In assay [6], the inhibition of viability is 39.2% (inactive). For the same compound, the viability decrease (inhibition) in assay [7] was 107% (active); in assay [8], 39% (inactive).

`CCN1CCN(c2cc(-c3ccc(F)cc3)c3c(n2)CCCCCC3)CC1`: the nuclear beta-catenin stimulation in assay [1] (at 10 µM) was 0.2% (inactive); in assay [1] (stimulation, at 2 µM) it was -3.3%. In addition, the insulin secretion stimulation in assay [2] is 1.9% (inactive). Moreover, the viability decrease in assay [3] is 104% (active). The tube area decrease in assay [4] is 24% (inactive). Further, in assay [5], the GLP1 secretion stimulation is 11.2% (inactive). Further, the inhibition of viability in assay [6] was 113% (active). The values for the viability decrease (inhibition) in assay [7] and in assay [8] were 132% (active) and 102% (active), respectively.

On to `O=C(O)c1ccc(OCCN2CCCCC2)cc1`, for which the nuclear beta-catenin stimulation in assay [1] (at 10 µM) is -1% (inactive); in assay [1] (stimulation, at 2 µM), -0.1%. The insulin secretion stimulation in assay [2] was -2.35% (inactive). Moreover, the viability decrease in assay [3] is 2.1% (inactive). In assay [4], the tube area decrease was 4.5% (inactive). Further, the GLP1 secretion stimulation in assay [5] is 4% (inactive). Further, in assay [6], the inhibition of viability is -8.6% (inactive). Further, the viability decrease (inhibition) in assay [7] is -5.5% (inactive); in assay [8], 0.5% (inactive).

`Clc1ccc2c(c1)Nc1ccccc1S2`: the nuclear beta-catenin stimulation in assay [1] (at 10 µM) is 0.9% (inactive); in assay [1] (stimulation, at 2 µM) it was -2.3%. Besides, in assay [2], the insulin secretion stimulation is 4.2% (inactive). In addition, in assay [3], the viability decrease was 55.6% (active). Further, the tube area decrease in assay [4] was 26.5% (inactive). Besides, in assay [5], the GLP1 secretion stimulation was -3.1% (inactive). Also, the inhibition of viability in assay [6] is 32.4% (inactive). The viability decrease (inhibition) is 31.8% (inactive) in assay [7] and 17.5% (inactive) in assay [8].

Take `CCn1ccc(NS(=O)(=O)c2ccc(N)cc2)nc1=O`: the nuclear beta-catenin stimulation was 1.9% (inactive) in assay [1] (at 10 µM) and 1.4% in assay [1] (stimulation, at 2 µM). For the same compound, the insulin secretion stimulation in assay [2] was 3.4% (inactive). Moreover, the viability decrease in assay [3] is -22.1% (inactive). In assay [4], the tube area decrease is 11.6% (inactive). In addition, the GLP1 secretion stimulation in assay [5] was 2.7% (inactive). The inhibition of viability in assay [6] is -54.2% (inactive). Also, the figures for the viability decrease (inhibition) in assay [7] and in assay [8] were -2.8% (inactive) and -26.4% (inactive), respectively.

As for `CC(C)=CCOc1ccc(/C=C/C(=O)c2ccc(OCC=C(C)C)cc2OCC(=O)O)cc1`, the nuclear beta-catenin stimulation was 10.1% (inactive) in assay [1] (at 10 µM) and -0.2% in assay [1] (stimulation, at 2 µM). Further, the insulin secretion stimulation in assay [2] was 0.6% (inactive). The viability decrease in assay [3] was 99.2% (active). Moreover, the tube area decrease in assay [4] is 108% (active). Also, the GLP1 secretion stimulation in assay [5] was -0.1% (inactive). Further, in assay [6], the inhibition of viability is 99.6% (active). Further, the viability decrease (inhibition) in assay [7] and in assay [8] was 102% (active) throughout.

Turning to `CO/N=C(\C(=O)O)c1csc(NC(=O)CCl)n1`, the nuclear beta-catenin stimulation in assay [1] (at 10 µM) is 0.7% (inactive); in assay [1] (stimulation, at 2 µM), 2.9%. Besides, the insulin secretion stimulation in assay [2] is 1.4% (inactive). Also, the viability decrease in assay [3] was 16.2% (inactive). In addition, in assay [4], the tube area decrease is -12.1% (inactive). In assay [5], the GLP1 secretion stimulation is 1.7% (inactive). Further, in assay [6], the inhibition of viability was -2% (inactive). Further, the viability decrease (inhibition) in assay [7] is -1.7% (inactive); in assay [8], -2.1% (inactive).

For the compound `CO[C@@]1(NC(=O)CSC[C@@H](N)C(=O)O)C(=O)N2C(C(=O)O)=C(CSc3nnnn3C)CS[C@@H]21`, the nuclear beta-catenin stimulation in assay [1] (at 10 µM) is 0.6% (inactive); in assay [1] (stimulation, at 2 µM), -1.7%. In addition, the insulin secretion stimulation in assay [2] was 2.6% (inactive). Moreover, in assay [3], the viability decrease was 4.5% (inactive). Further, the tube area decrease in assay [4] was -11.8% (inactive). Besides, the GLP1 secretion stimulation in assay [5] was -0.5% (inactive). Further, the inhibition of viability in assay [6] is -0.6% (inactive). Besides, the viability decrease (inhibition) in assay [7] is -15.3% (inactive); in assay [8], 3.1% (inactive).

`COC(=O)[C@H]1[C@H]2C[C@@H]3c4[nH]c5cc(OC)ccc5c4CCN3C[C@H]2C[C@@H](OC(=O)COc2ccc(OC)cc2)[C@@H]1OC`: the nuclear beta-catenin stimulation in assay [1] (at 10 µM) is 3.2% (inactive); in assay [1] (stimulation, at 2 µM), -0.2%. In addition, the insulin secretion stimulation in assay [2] was -1.2% (inactive). Further, the viability decrease in assay [3] is 10.9% (inactive). Also, the tube area decrease in assay [4] was 9.6% (inactive). In addition, the GLP1 secretion stimulation in assay [5] is 8.5% (inactive). In assay [6], the inhibition of viability is 33.6% (inactive). The values for the viability decrease (inhibition) in assay [7] and in assay [8] were -12.3% (inactive) and 1.9% (inactive), respectively.

The values are drawn from PubChem BioAssay.
